Data from PubChem BioAssay.
Values joined by “and” are separate entries in the source; they are usually repeats but may differ in a detail not shown here. Identical values can stand only once. Active and inactive are the calls of the source.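 Rule for the calls, unless noted: active = compounds whose cell count with miR-34 switched on is under 0.7 times the count with it off; inactive = the rest.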 Numbered stars: 1 amine (or outer) side, 2 acyl side, 3 side chain; on linkers, the order of the positions; unused ones are H or OH. Bridge positions count the residues as written; N and C are the ends. Square brackets hold non-standard residues; d marks the D form. Peptide text beside a SMILES is read from it. * marks the point of attachment. X4 = NC1=N[C@@H]([C@H](N[*:1])C(=O)[*:2])C[C@H](O)N1; ΔAla(Z-3-ureido) = NC(=O)N/C=C(\N)C(=O)O; β3hOrn = NCCC[C@H](N)CC(=O)*; Dap = NC[C@H](N)C(=O)O

What was measured:
[1] = viability loss with induced miR-34 in A549 – imaging, A549 dox-inducible miR-34, nuclei and caspase counts, primary screen (AID 1347080); details: A549 miR-34 inducible, Hoechst nuclei count, 48 h
[2] = MELAS cybrid and Rieske KO viability enhancers – cell-based, MELAS cybrids, Rieske KO mouse fibroblasts, CellTiter-Glo, primary screen (AID 1508586;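 active = mean z-score across replicates of 1.96 or higher in either the MELAS or the Rieske mutant cell line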;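 note: z relative to plate mean and SD of compound and empty wells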); details: low glucose
[3] = galactose survival enhancers in mitochondrial complex I cybrids – cell-based, galactose medium, ATP luminescence, primary screen (AID 1645843;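 active = z-score of at least 1.8 in each of two replicates, scored against plate mean and spread of sample wells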;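 note: positive z means more ATP and so rescue of galactose-driven cybrid death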); details: complex I mutant cybrid cells, 72 h, stronger effect = higher value
[4] = P. berghei load reduction in hepatocytes – cell-based, HepG2, luciferase luminescence, HepG2 viability, primary screen (AID 624349; in the data active = parasite load remaining mostly below about 12%, no sharp cut-off; inactive = mostly above about 10%;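 note: 100% = mean of DMSO negative control wells on the same plate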); details: P. berghei liver stage in HepG2, luciferase luminescence, concentration not given here; parasite load remaining: stronger effect = lower value; viability: measured here: HepG2 viability without parasites
[5] = target: NAD(+) hydrolase SARM1 (Homo sapiens) (UniProt Q6SZW1); experiment: blocking NAD cleavage by SARM1 SAM-TIR – cell lysate, NAD-Glo luminescence (AID 1508614;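 active = compound whose remaining NAD level is above about 45 nM, limit read from the data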;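 note: higher remaining NAD means stronger inhibition of SARM1 NADase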); details: SAM-TIR HEK293T lysate NADase, at 1 µM, stronger effect = higher value
Chain of NAD(+) hydrolase SARM1 (Homo sapiens) (Q6SZW1 whole entry, looked up): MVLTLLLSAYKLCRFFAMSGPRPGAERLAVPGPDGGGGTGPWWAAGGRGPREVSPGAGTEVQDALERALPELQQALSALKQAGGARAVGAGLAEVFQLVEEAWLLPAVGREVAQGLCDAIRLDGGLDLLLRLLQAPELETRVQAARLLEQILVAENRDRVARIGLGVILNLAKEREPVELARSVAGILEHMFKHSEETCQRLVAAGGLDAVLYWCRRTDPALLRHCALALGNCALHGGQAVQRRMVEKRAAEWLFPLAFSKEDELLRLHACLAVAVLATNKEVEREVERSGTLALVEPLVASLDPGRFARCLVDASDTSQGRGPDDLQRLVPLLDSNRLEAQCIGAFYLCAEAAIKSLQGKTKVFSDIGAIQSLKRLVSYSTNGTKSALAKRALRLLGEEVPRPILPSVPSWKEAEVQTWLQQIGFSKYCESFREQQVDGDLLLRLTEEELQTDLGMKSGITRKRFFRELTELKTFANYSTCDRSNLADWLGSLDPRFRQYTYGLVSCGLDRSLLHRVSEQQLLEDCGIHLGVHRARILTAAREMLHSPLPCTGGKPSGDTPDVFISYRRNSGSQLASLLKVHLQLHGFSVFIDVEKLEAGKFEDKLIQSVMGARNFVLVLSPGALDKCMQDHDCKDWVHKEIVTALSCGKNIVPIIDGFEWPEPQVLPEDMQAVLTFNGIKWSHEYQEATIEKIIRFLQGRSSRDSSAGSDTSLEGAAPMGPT

[6] = stronger effect = lower value, cell number ratio, induced over uninduced
[7] = measured here: relative caspase fold change +Dox/-Dox
[8] = measured here: total cells with miR-34 induction, stronger effect = lower value
[9] = measured here: total cells without miR-34 induction
[10] = MELAS cybrid survival, CellTiter-Glo 48 h, stronger effect = higher value
[11] = Rieske KO mouse fibroblast survival, CellTiter-Glo 72 h

Row | Compound | fold change [1, 6] | fold change [1, 7] | cell count [1, 8] | cell count [1, 9] | z-score [2, 10] | z-score [2, 11] | z-score [3] | parasite load remaining [4] | viability [4] | remaining NAD [5]
1 | O=[N+]([O-])c1ccc(-c2ccn[nH]2)cc1 | 0.922 (inactive) | 0.744 | 8360 | 9070 | -0.915 (inactive) | -0.293 | 0.59 (inactive) | – | – | –
2 | CCc1ccccc1-c1cc(C)nc(N)n1 | 0.887 (inactive) | 1.81 | 8420 | 9490 | -0.131 (inactive) | -1.38 | -0.555 (inactive) | – | – | –
3 | Nc1ncccc1OCc1ccccc1 | 0.764 (inactive) | 0.403 | 7870 | 10300 | -0.968 (inactive) | -0.912 | -0.165 (inactive) | – | – | –
4 | NCCC[C@H](N)CC(=O)N[C@H]1CNC(=O)[C@H]([C@H]2C[C@H](O)NC(N)=N2)NC(=O)/C(=C/NC(N)=O)NC(=O)[C@H](CO)NC(=O)[C@H](CO)NC1=O (β3hOrn-[Dap]SS[ΔAla(Z-3-ureido)][X4]; lactam 1-C) | 0.967 (inactive) | 0.791 | 9150 | 9470 | -0.695 (inactive) | -0.532 | – | 90.6% (inactive) | 75% | 10 nM (inactive)
5 | NC[C@H]1O[C@H](O[C@H]2[C@H](O)[C@@H](O[C@H]3O[C@H](CO)[C@@H](O)[C@H](N)[C@H]3O)[C@H](N)C[C@@H]2N)[C@H](O)[C@@H](O)[C@@H]1O | 0.854 (inactive) | 1.26 | 8420 | 9860 | -0.387 (inactive) | -0.145 | – | 178% (inactive) | 108% | 10 nM (inactive)
6 | Cn1c(=O)c2c(nc(N3CCNCC3)n2Cc2ccccc2)n(C)c1=O | 0.839 (inactive) | 0.525 | 7900 | 9410 | -1.69 (inactive) | -0.314 | 0.525 (inactive) | – | – | –
7 | CCCCS(=O)(=O)CCC(=O)O | 0.879 (inactive) | 0.837 | 8330 | 9470 | -0.282 (inactive) | -0.71 | -0.155 (inactive) | – | – | –
8 | CCOC(=O)O[C@]1(C(=O)COC(=O)CC)CC[C@H]2[C@@H]3CCC4=CC(=O)C=C[C@]4(C)[C@H]3[C@@H](O)C[C@@]21C | 0.839 (inactive) | 0.816 | 5980 | 7130 | -0.565 (inactive) | 0.21 | – | 80.7% (inactive) | 80.3% | 10 nM (inactive)
9 | O=C1NCC(=O)N2CCCC12 (centres undefined) | 0.892 (inactive) | 0.892 | 8240 | 9240 | -0.237 (inactive) | -0.595 | 0.315 (inactive) | – | – | –
10 | CN1CC2c3ccccc3Oc3ccc(Cl)cc3C2C1 (centres undefined) | 0.788 (inactive) | 0.355 | 4990 | 6330 | 0.214 (inactive) | 0.0022 | -2.21 (inactive) | – | – | –
11 | CC(C)n1cc(-c2cc(C(=O)N(C)Cc3cccnc3)c3cc(F)ccc3n2)cn1 | 0.861 (inactive) | 1.63 | 9060 | 10500 | -0.238 (inactive) | 0.816 | -0.535 (inactive) | – | – | –
12 | Cc1cc(=O)oc2cc(OC3OC(CO)C(O)C(O)C3O)ccc12 (centres undefined) | 0.875 (inactive) | 0.68 | 8660 | 9900 | 0.734 (inactive) | -0.54 | 0.72 (inactive) | – | – | –
13 | CC1OC(OC2C(CO)OC(OC3C(CO)OC(O)C(O)C3O)C(O)C2O)C(O)C(O)C1NC1C=C(CO)C(O)C(O)C1O (centres undefined) | 0.923 (inactive) and 1.03 (inactive) | 1.2 and 0.703 | 9530 and 7300 | 10300 and 7090 | -0.375 (inactive) | -0.157 | 0.475 (inactive) | – | – | –
14 | CO[C@H]1C[C@H](O[C@H]2[C@H](C)[C@@H](O[C@@H]3O[C@H](C)C[C@H](N(C)C)[C@H]3OC(C)=O)[C@@H](C)C[C@@]3(CO3)C(=O)[C@H](C)[C@@H](OC(C)=O)[C@@H](C)[C@@H](C)OC(=O)[C@@H]2C)O[C@@H](C)[C@@H]1OC(C)=O | 0.951 (inactive) and 0.962 (inactive) | 1.2 and 1.02 | 9570 and 9780 | 10100 and 10200 | 0.411 (inactive) and -0.389 (inactive) | -0.0819 and -0.533 | 0.095 (inactive) | 27.9% (inactive) and 46.8% (inactive) | 46.5% and 147% | –
15 | Cc1c(OCC(F)(F)F)ccnc1C[S@@](=O)c1nc2ccccc2[nH]1 | 0.977 (inactive) | 1.03 | 7200 | 7370 | -0.079 (inactive) | -0.121 | – | – | – | 53 nM (active)
16 | NCc1ccccc1CC(=O)N[C@@H]1C(=O)N2C(C(=O)O)=C(CSc3nnnn3CC(=O)O)CS[C@H]12 | 0.949 (inactive) | 1.15 | 8230 | 8670 | 0.404 (inactive) | -0.0556 | – | 167% (inactive) and 62% (inactive) | 121% and 87.5% | 10 nM (inactive)
17 | Cc1cc(-c2csc(Nc3ccc(C(=O)O)c(O)c3)n2)ccc1F | 0.849 (inactive) | 0.325 | 8200 | 9650 | 2.38 (active) | -0.525 | 1.02 (inactive) | – | – | –
18 | O=C1CN(c2ncnc3sccc23)CCN1Cc1cccc(F)c1 | 0.826 (inactive) | 1.63 | 4730 | 5730 | -0.104 (inactive) | 0.0557 | 3.78 (active) | – | – | –
19 | CN(C)c1ccc(C(=O)O)cc1 | 0.927 (inactive) | 0.253 | 8940 | 9650 | -0.46 (inactive) | 0.0916 | 0.71 (inactive) | – | – | –
20 | NC(=O)c1c(NC(=O)C2CC2)sc2c1CCCC2 | 0.825 (inactive) | 0.622 | 7330 | 8890 | -0.327 (inactive) | 0.409 | 0.65 (inactive) | – | – | –
21 | CC(C)[N+]1(C)[C@@H]2CC[C@H]1CC(OC(=O)C(CO)c1ccccc1)C2 (some centres undefined) | 0.879 (inactive) | 1.21 | 10100 | 11500 | -0.791 (inactive) | -0.158 | 0.555 (inactive) | 74.8% (inactive) | 106% | 10 nM (inactive)
22 | C[C@@H]1CCC[C@H](C)N1NC(=O)c1ccc(Cl)c(S(N)(=O)=O)c1 | 0.884 (inactive) and 0.878 (inactive) | 1.72 and 1.06 | 9180 and 9670 | 10400 and 11000 | 0.52 (inactive) and -0.675 (inactive) | -0.0626 and -0.387 | 0.85 (inactive) | 123% (inactive) and 80.9% (inactive) | 112% and 106% | –
